# “And” between values parts separate entries of the source, which are not always exact repeats. Identical values can stand only once. For part of these data: Entries with a potency or affinity are not part of this list.
# Legend:
# Set-up in all cases: scale not given: direction of the effect not stated beside the values
# [1] = target: Protein translocase subunit SecA (Escherichia coli (strain K12)) (UniProt P10408); test: Assay to Identify E. coli SecA ATPase Inhibitors; type: functional; settings: 30 µM
# Sequence of Protein translocase subunit SecA (Escherichia coli (strain K12)) (P10408 whole entry): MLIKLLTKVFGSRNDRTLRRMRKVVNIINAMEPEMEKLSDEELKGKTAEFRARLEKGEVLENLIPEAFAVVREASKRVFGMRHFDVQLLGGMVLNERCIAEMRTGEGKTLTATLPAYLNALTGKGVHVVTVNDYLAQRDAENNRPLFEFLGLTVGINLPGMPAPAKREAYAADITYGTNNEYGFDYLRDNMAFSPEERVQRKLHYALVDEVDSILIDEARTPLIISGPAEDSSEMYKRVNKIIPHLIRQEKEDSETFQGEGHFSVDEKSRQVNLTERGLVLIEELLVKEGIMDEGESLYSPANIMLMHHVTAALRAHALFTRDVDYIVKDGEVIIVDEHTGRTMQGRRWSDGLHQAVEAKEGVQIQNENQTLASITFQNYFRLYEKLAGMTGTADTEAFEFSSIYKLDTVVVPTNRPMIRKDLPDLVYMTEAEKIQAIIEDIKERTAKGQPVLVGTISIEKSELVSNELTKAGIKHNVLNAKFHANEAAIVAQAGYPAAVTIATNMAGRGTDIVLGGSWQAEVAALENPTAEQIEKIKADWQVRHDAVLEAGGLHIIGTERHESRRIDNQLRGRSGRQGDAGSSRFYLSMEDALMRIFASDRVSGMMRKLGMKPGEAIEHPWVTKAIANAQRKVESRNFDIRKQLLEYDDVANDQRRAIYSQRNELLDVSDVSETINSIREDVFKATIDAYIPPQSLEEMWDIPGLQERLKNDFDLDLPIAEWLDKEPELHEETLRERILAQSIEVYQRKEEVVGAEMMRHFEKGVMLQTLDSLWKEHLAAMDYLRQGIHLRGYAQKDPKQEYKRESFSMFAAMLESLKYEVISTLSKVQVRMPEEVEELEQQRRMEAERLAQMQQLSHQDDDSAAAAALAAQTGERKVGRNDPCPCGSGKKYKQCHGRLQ
# [2] = target: T1, Ubiquitin-activating enzyme e1, putative (Leishmania donovani (strain BPK282A1)) (UniProt E9BSI1); test: Leishmania donovani Ubiquitin Activating Enzyme (LdE1); type: functional; settings: 30 µM
# T1 sequence (whole entry): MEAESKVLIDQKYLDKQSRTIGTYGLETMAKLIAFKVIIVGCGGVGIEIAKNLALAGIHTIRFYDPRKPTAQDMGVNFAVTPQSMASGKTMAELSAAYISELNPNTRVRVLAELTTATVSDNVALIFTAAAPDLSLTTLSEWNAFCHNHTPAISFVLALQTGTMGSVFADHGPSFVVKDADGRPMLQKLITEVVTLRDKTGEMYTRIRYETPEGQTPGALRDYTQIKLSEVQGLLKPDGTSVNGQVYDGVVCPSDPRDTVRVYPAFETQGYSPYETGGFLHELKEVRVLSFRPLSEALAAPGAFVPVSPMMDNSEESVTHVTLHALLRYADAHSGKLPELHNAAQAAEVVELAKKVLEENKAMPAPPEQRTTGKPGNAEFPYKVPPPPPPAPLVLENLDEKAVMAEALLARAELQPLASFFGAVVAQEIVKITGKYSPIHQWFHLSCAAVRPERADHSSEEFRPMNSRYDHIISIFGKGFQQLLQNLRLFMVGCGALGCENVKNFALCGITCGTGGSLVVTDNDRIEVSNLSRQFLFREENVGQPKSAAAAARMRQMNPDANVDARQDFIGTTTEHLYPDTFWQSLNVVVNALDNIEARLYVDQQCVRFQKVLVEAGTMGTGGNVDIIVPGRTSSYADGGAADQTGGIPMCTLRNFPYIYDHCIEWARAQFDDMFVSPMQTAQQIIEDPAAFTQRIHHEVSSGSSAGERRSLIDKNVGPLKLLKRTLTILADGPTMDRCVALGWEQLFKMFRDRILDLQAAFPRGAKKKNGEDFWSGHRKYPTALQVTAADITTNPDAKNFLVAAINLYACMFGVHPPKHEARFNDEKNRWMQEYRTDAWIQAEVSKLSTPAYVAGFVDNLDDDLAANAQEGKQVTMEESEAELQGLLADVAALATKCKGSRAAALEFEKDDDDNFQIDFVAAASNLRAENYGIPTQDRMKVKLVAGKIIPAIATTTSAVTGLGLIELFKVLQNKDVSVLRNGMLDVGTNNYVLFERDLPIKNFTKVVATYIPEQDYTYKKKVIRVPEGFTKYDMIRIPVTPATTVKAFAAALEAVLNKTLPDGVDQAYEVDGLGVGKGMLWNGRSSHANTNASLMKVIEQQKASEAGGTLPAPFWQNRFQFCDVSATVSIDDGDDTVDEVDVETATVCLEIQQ
# [3] = target: AMP-activated protein kinase, AMPK (Homo sapiens) (UniProt P54646+O43741+P54619+Q9UGJ0+Q9Y478+Q13131+Q9UGI9); test: AMP-dependent Kinase enzyme assay. An in vitro enzyme assay that detects ADP turnover that is directly proportional to AMPK activity. This uses naive AMPK that is activated during the assay with MK-8722; type: functional; settings: 30 µM
# [4] = target: Sialic acid-binding Ig-like lectin 9 (Homo sapiens) (UniProt Q9Y336); test: Hs-Siglec9 ALPHAscreen SOP 20170721; settings: 10 µM
# Sequence of Sialic acid-binding Ig-like lectin 9 (Homo sapiens) (Q9Y336 whole entry): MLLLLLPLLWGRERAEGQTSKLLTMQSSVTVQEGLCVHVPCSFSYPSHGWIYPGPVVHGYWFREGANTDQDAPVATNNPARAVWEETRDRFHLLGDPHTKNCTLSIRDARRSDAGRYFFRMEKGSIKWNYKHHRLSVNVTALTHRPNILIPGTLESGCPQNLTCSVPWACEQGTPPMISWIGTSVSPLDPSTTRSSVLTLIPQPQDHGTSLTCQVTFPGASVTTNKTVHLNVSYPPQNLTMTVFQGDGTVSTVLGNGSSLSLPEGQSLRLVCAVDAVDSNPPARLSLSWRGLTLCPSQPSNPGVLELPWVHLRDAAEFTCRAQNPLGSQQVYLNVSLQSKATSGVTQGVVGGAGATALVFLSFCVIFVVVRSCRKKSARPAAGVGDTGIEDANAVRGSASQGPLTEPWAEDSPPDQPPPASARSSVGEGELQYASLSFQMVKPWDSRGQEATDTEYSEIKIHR
# [5] = tested on: Trypanosoma cruzi; test: Trypanosoma cruzi phosphomannomutase and mannose-1-phosphate guanylyltransferase assay; type: functional; settings: 10 µM
# [6] = target: T2, Arginase-2, mitochondrial (Homo sapiens) (UniProt P78540); test: in vitro enzyme assay to detect the production of urea directly proportional to the activity of Arginase II; type: functional; settings: 33.3 µM; further: in the data most compounds retested in dose-response had high values
# T2 sequence (whole entry): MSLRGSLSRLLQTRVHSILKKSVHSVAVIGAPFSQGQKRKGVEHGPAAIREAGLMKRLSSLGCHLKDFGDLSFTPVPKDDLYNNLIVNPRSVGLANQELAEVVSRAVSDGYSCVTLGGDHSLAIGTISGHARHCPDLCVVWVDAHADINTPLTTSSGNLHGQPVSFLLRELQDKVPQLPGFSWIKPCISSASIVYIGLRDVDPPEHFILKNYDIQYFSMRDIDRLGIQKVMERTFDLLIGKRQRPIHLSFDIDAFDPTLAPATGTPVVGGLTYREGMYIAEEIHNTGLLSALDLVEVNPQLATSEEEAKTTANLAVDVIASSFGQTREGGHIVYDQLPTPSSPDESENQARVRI
# [7] = target: T3, Proteasome subunit beta (Trypanosoma cruzi) (UniProt O96673); test: Trypanosoma cruzi proteasome chymotrypsin-like activity (TcProtChymo) assay.; further: in the data most compounds retested in dose-response had high values; type: functional; settings: 9.37 µM
# T3 sequence (whole entry): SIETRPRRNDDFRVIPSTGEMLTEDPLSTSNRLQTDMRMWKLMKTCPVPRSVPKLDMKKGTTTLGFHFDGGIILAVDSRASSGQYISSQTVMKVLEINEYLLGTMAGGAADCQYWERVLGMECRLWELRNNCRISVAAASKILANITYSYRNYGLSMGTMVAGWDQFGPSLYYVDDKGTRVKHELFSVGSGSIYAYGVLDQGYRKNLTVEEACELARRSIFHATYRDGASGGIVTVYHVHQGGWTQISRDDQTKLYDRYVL
# [8] = species on record: Homo sapiens; test: To identify inhibition of the IFN signalling (Jak-Stat) pathway via expression of an eGFP reporter gene under the control of an IFN-stimulated response element (ISRE) containing MxA promoter.; type: functional; settings: 30 µM
# [9] = target: T4, Tyrosyl-tRNA synthetase, putative (Trypanosoma cruzi (strain CL Brener)) (UniProt Q4DSP6); test: Trypanosoma cruzi tyrosyl tRNA synthetase (TcYRS) _High Tyrosine SOP; type: functional; settings: 30 µM; further: in the data most compounds retested in dose-response had high values
# T4 sequence (whole entry): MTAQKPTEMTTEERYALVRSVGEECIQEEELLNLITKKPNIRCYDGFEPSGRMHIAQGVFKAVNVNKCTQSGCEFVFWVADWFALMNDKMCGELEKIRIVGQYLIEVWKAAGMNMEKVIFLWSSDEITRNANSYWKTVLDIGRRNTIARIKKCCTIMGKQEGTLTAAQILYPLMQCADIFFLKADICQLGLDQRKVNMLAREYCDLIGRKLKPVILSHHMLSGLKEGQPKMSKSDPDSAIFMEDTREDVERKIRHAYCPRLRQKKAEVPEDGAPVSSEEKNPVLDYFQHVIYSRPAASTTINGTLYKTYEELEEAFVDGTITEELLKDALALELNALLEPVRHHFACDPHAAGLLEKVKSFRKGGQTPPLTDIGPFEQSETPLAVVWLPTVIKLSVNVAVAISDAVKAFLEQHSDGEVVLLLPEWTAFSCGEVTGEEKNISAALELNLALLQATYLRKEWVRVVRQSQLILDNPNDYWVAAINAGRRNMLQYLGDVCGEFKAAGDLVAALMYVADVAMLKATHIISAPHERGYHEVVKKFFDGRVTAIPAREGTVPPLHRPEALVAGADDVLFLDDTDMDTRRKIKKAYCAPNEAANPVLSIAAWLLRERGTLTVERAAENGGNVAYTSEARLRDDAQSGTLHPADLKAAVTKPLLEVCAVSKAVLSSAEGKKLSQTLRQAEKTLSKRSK
# [10] = target: T4, Tyrosyl-tRNA synthetase, putative (Trypanosoma cruzi (strain CL Brener)); test: Trypanosoma cruzi tyrosyl tRNA synthetase (TcYRS) SOP; type: functional; settings: 30 µM
# [11] = target: Chromo domain-containing protein 1 (Saccharomyces cerevisiae (strain ATCC 204508 / S288c) (Baker's yeast)) (UniProt P32657); test: ScCHD-1 Enzyme Inhibition Assay; type: functional; settings: 30 µM; further: in the data most compounds retested in dose-response had high values
# Sequence of Chromo domain-containing protein 1 (Saccharomyces cerevisiae (strain ATCC 204508 / S288c) (Baker's yeast)) (P32657 whole entry, the tested form may be a part): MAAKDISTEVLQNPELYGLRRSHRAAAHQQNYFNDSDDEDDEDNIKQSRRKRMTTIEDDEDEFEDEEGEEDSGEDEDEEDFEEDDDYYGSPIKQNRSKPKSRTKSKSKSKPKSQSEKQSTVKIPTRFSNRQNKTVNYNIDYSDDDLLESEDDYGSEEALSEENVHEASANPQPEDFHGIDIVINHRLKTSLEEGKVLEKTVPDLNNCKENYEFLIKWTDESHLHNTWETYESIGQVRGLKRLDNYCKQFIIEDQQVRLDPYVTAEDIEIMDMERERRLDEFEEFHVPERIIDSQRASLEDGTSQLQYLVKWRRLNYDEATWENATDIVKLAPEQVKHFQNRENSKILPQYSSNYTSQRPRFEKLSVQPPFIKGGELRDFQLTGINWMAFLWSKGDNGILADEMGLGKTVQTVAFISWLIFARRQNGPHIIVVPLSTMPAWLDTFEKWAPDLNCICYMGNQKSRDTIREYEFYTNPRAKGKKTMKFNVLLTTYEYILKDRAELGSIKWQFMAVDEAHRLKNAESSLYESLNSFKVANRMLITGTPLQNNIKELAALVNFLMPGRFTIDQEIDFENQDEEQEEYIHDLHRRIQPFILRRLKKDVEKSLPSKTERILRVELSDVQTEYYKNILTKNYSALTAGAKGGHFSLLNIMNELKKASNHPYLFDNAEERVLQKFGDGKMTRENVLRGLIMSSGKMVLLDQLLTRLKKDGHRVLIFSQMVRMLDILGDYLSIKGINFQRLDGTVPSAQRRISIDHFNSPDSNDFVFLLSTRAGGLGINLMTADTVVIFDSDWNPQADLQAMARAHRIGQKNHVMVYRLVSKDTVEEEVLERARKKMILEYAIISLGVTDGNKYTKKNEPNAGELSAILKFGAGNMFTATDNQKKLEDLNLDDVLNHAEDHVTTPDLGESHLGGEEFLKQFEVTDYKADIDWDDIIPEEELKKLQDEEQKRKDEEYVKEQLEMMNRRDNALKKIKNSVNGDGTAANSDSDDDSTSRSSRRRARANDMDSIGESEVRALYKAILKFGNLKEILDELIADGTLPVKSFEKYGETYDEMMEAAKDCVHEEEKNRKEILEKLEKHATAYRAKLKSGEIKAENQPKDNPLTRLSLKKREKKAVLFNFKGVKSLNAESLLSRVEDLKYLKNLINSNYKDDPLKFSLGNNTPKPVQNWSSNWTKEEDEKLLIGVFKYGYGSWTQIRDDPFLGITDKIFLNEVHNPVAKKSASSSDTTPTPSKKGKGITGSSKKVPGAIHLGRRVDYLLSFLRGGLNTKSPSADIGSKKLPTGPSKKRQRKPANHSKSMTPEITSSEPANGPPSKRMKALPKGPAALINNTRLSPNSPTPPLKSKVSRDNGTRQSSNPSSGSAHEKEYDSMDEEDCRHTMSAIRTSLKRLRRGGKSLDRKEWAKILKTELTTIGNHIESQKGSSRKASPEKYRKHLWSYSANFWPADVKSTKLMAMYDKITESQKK
# [12] = tested on: N/A; test: Trypanosoma cruzi proteasome luciferase counter-screen; type: functional; settings: 9.37 µM
SMILES,Percent Effect [1],Percent Effect [2],Percent Effect [3],Percent Effect [4],Percent Effect [5],Percent Effect [6],Percent Effect [7],Percent Effect [8],Percent Effect [9],Percent Effect [10],Percent Effect [11],Percent Effect [12]
O=C(CN1CCCC1Cn1cccn1)NC1CCOCC1 (configuration not stated),-0.811%,0%,-3.32%,-1.02%,0.772%,-2.38%,13.6%,-13.8%,1.59%,-12.2%,-2.17%,
CC(C)c1noc(C(C)N2CCN(Cc3ccsc3)CC2)n1 (configuration not stated),-4.95%,7.89%,-4.06%,-4.87%,-3.46%,3.6%,-2.45%,-18.3%,4.43%,3.7%,4.12%,
CNS(=O)(=O)Cc1ccc(CNc2cncc(-n3cccn3)n2)cc1,-1.63%,18.2%,3.34%,6.42%,5.24%,0%,,18.8%,7.77%,24.4%,-12.2%,16.1% and 14.8%
O=C(c1cccc2[nH]ncc12)N1CCCC1c1noc(C2CC2)n1 (configuration not stated),0.141%,20.2%,1.95%,-11.1%,-3.31%,8.74%,7.29%,24.4%,5.42%,11.4%,-8.01%,
O=C(c1cc[nH]n1)N1CCCC1C1CCN(Cc2ccccc2)CC1 (configuration not stated),-0.52%,-7.89%,10.9%,1.13%,-7.11%,1.18%,16.6%,-0.106%,4.25%,7.79%,-1.17%,
Cc1nc(CN2CCCN(CC(=O)Nc3cccnc3)CC2)no1,-3.59%,18.2%,4.53%,-8.79%,-0.294%,4.84%,,23.7%,5.71%,9.41%,-14%,15.2% and 14.2%
Cc1nn(C)c(C)c1C1COCCN1C(=O)c1n[nH]c2ccccc12 (configuration not stated),-1.74%,18.2%,2.92%,-4.32%,6.74%,-0.712%,,-8.49%,5.83%,21.9%,-7.82%,17.2% and 17.5%
COc1ccc(-c2nnc(SC(C)C(=O)NCC(C)C)[nH]2)c(OC)c1 (configuration not stated),-3.62%,10.5%,2.87%,6.11%,1.27%,-3.55%,13.5%,91.3%,3.19%,18.2%,2.44%,
Cc1ncsc1-c1nnc(C2CCN(Cc3ccc(F)cc3)CC2)o1,-0.551%,-4.05%,20%,-0.16%,1.19%,-0.696%,1.25%,-6.87%,0%,-6.49%,-19.5%,
CC(C)N1CCC(NCc2cccnc2N(C)C)CC1,-6.06%,5.33%,-3.18%,0.114%,0.487%,2.6%,7.15%,0.898%,-0.546%,8.64%,-4.8%,
COCCC(=O)N1C[C@@H]2COC[C@]2(COCc2cccnc2)C1,-1.17%,13%,1.86%,-1.48%,-14.7%,12.3%,12%,17.3%,-1.06%,8.97%,-8.34%,
COCC1CN(C(=O)c2cccn2C)Cc2ncnn2C1 (configuration not stated),-5.41%,5.2%,0.668%,11.3%,9.34%,4.14%,8.32%,9.25%,-2.15%,11.1%,3.71%,
